Results from PMC4336329 (PLoS ONE, 2015).
Among all 310,000 compounds or so, about 14,000 (4.5%) showed an effect of 50% or more. The effect is printed as a negative number. Only a selection was taken, and strong results are over-represented in it overall.

These compounds were tested against human ether-à-go-go-related gene (hERG) potassium channel (human, UniProt Q12809) (assay: primary screen, population patch clamp on CHO cells stably expressing hERG; higher = less effect of the substance).
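Also: peak tail current of the secondary pulse compared with the same well before compound.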

Sequence of human ether-à-go-go-related gene (hERG) potassium channel (Q12809 whole entry, looked up): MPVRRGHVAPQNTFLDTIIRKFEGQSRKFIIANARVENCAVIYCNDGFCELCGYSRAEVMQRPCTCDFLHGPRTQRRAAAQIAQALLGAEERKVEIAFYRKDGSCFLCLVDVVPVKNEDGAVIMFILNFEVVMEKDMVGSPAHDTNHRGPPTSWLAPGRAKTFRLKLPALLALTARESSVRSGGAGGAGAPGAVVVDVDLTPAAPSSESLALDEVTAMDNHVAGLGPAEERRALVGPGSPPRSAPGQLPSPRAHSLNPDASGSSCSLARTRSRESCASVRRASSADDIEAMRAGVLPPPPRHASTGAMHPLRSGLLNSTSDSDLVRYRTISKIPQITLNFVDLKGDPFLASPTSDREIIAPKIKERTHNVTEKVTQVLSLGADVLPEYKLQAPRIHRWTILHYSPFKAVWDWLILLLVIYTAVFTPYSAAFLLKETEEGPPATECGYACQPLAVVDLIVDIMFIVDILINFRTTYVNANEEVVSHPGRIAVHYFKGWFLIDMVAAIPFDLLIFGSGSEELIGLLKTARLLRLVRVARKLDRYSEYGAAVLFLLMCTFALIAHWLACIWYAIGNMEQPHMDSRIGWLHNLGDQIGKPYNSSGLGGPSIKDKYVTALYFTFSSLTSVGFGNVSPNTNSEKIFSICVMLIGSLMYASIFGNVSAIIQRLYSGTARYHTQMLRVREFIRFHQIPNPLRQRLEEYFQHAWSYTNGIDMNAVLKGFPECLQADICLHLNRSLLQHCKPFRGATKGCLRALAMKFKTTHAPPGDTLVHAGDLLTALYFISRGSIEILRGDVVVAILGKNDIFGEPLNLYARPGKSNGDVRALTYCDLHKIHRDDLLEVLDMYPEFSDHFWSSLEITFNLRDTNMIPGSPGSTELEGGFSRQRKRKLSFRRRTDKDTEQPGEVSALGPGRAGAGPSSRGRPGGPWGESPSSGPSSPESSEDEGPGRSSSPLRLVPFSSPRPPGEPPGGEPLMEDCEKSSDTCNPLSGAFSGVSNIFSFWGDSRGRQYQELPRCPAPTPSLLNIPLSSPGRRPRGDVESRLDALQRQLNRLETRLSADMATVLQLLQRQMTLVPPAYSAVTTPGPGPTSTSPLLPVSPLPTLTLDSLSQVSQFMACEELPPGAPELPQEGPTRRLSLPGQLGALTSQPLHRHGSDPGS

Compound	hERG current change (%, negative = inhibition) at 10uM
CCCCN(c1ccccc1)S(=O)(=O)c1cccc(C(=O)O)c1	5.27%
Cc1ccc(/C=C2\C(=N)N3N=C(CC(=O)N4CCOCC4)SC3=NC2=O)o1	12.2%
COc1ccc(CNCC(O)COc2ccc(C(C)(C)c3ccccc3)cc2)cc1.O=C(O)C(=O)O (stereo not drawn)	-12.3%
COC(=O)[C@@]1(Cc2ccc(F)cc2)[C@H]2c3cc(C(=O)N4CCCC4)n(Cc4ccc(C(F)(F)F)nc4)c3C[C@H]2CN1C(=O)c1ccccc1	-8.27%
Cc1cccc(N2CCN(C(=O)c3ccc(CS(=O)Cc4cccc(Cl)c4)o3)CC2)c1C (stereo not drawn)	-13.5%
O=C(CSc1nc2ccccc2c(=O)n1CCCN1CCOCC1)Nc1cccc(S(=O)(=O)N2CCCCCC2)c1	-72.2%
O=C(O)C(=O)O.O=[N+]([O-])c1ccc(N2CCN(Cc3ccc([N+](=O)[O-])o3)CC2)cc1	-71.1%
CCC(=O)c1ccc(N2CCCC2)c(F)c1	6.95%
CCN(CC)CCOC(=O)c1ccc(Cl)cc1Cl.Cl	-55.4%
CN1CCCCc2c1nc1ccccc1c2N.O=C(O)c1cncc(Br)c1	-82.5%
CC(=O)c1ccc(N2CCN(C(=O)Cn3cnc(S(=O)(=O)N4CCCCC4)c3)CC2)cc1	7.48%
Cn1c(=O)c2c(ncn2CC(=O)OCc2ccccc2)n(C)c1=O	-6.21%
O=c1c2ccccc2[nH]c(=S)n1CCCN1CCC(Cc2ccccc2)CC1	-73.6%
CCC(C(=O)O)n1nc(-c2ccccc2)c2cc(Cl)ccc21 (stereo not drawn)	13.8%
COCCNc1nc(SC)nc2sc3c(c12)CCN(C)C3	-71.2%
C=CCSc1nnc(NC(=O)CSc2nc3ccccc3[nH]2)s1	9.74%
O=S(=O)(c1ccc(F)cc1)N1CCCC(c2nc(-c3ccc(F)cc3)no2)C1 (stereo not drawn)	-13.9%
Cc1cc(C)nc(N(C#N)CC(=O)c2ccccc2)n1	-42.9%
COc1ccc(OCC(=O)N/N=C(\C)c2ccc(-n3ccnc3)cc2)cc1	-42.6%
Cl.O=C(COc1ccc(Cl)cc1)N1CCN(Cc2ccc3c(c2)OCO3)CC1	-48.2%
O=C1CN(C(=O)COc2ccc(F)cc2Cl)c2ccccc2N1	-19.5%

Compound	hERG current change (%, negative = inhibition) at 10uM
c1ccc(COc2cncc(-c3cccnc3)c2)cc1	-17.8%
Cc1nn2c(Nc3ccccc3)c3c(nc2c1-c1ccccc1)CCC3	14.1%
CCc1ccc(OCC(=O)NNC(=O)c2cc(S(=O)(=O)N(C)C)ccc2N2CCCC2)cc1	-23.4%
O=C(c1ccccc1)N1CCN=C1SCc1ccc([N+](=O)[O-])cc1	-56.4%
CSc1ccc(CN2CCN(Cc3ccccc3)C(CCO)C2)cc1 (stereo not drawn)	-56.8%
C=CCn1c(O)c(C(CC)=Nc2ccc3c(c2)CCC3)c(=O)[nH]c1=O	1.65%
CC(C)c1ccc(NC(=O)N2CCCC2C(=O)Nc2ccc(-n3cnnn3)cc2)cc1 (stereo not drawn)	-61.8%
CC(C)CNS(=O)(=O)c1cc(C(=O)OCC(=O)N(C)C2CCS(=O)(=O)C2)c(Cl)cc1Cl (stereo not drawn)	-13%
Cc1cccc(-c2onc3ccc(C(=O)/C=C/N(C)C)cc23)c1	-42%
COc1cccc(C(=O)C2CCCN(C(=O)c3ccccn3)C2)c1 (stereo not drawn)	3.77%
O=C(CN1CCN(C(=O)C2CCC2)CC1)Nc1ccc(F)cc1	-69.9%
CCc1nnc(NC(=O)CN2CCN(Cc3ccc(F)cc3)CC2)s1	-13.6%
COc1ccc(C(CNC(=O)Nc2ccccc2)N2CCN(C)CC2)cc1 (stereo not drawn)	-12.8%
CCOC(=O)c1[nH]c2ccc(F)cc2c1NC(=O)CCN1CCSCC1	-22%
CC(=O)N/C(=N/c1nc(C)cc(C)n1)Nc1ccc(C)cc1C	-10.6%
Cc1cc(C)n(-c2cc(N3CCN(C(=O)c4cccc(F)c4)CC3)ccc2[N+](=O)[O-])n1	-67.9%
COc1ccc(NC(=O)NC2(C(=O)N3CCCC3)CCCCC2)cc1	22%
Cc1ccc2ncnc(Oc3ncccc3NC(=O)C(C)(C)C)c2c1	13.8%
C=CCNC(=O)Nc1cc(Cl)ccc1OC	7.65%
Cc1cc(C)nc(SCc2ccc(C(=O)N/N=C/c3cccnc3)cc2)n1	-17.3%
O=C(O)c1ccc(NC(=O)c2ccccc2NC(=O)c2cccc(F)c2)cc1	20.2%

Compound	hERG current change (%, negative = inhibition) at 10uM
CCCCn1c(SCC(=O)NNC(=O)c2ccco2)nnc1-c1ccco1	4%
CCN1CCN(CCNC(=O)Cn2c(=O)c3cccn3c3ccc(F)cc32)CC1	-2.61%
Cc1ccc2nc(N3CCN(C)CC3)c(C=O)c(=O)n2c1	5.3%
CCn1c(SCC(N)=O)nnc1-c1ccc2c(c1)OCO2	-0.333%
CN1CCc2nc3sc(C(=O)NC4CC4)c(N)c3cc2C1	9.22%
CCOC(=O)C1CCN(S(=O)(=O)c2ccc3oc(=O)ccc3c2)CC1	-77%
CCOC(=O)C1CCN(C(=O)COC(=O)Cc2ccc(Cl)cc2)CC1	-22.7%
CC(=O)N1CCC(C(=O)c2ccc(Cl)cc2)CC1	-0.317%
Br.CCn1c(=N)n(CC(=O)c2cccc([N+](=O)[O-])c2)c2ccccc21	12.1%
CCOc1ccc(NC(=O)CCN2C(=O)CSc3ccccc32)cc1	-25.3%
O=C(Cc1ccccc1[N+](=O)[O-])NCc1ccc(Cl)cc1	5.25%
O=C1C(Cc2ccc3[nH]ccc3c2)NC(=S)N1c1ccccc1 (stereo not drawn)	7.61%
CCCNCC1C(Oc2ccc(Cl)cc2)C(=O)N1c1ccccc1C (stereo not drawn)	-48.6%
Cc1[nH]c2ccccc2c1C(C[N+](=O)[O-])c1cccc(O)c1 (stereo not drawn)	8.53%
CC1CN(c2nc(Nc3ccccc3)nc(N)c2[N+](=O)[O-])CC(C)O1 (stereo not drawn)	-22.2%
COc1cc(/C=N/Nc2ccccn2)ccc1OCC(C)C	27.5%
NC(=O)CC(NC(=O)c1cccc(Br)c1)c1ccc(NC2CCCCCCCCCCC2)c([N+](=O)[O-])c1 (stereo not drawn)	5.21%
Cc1ccc2c(c1)/C(=C/c1ccc(F)cc1)C(=O)N2	10.5%
O=C(CN1CCCCCC1)NCCN1C(=O)S/C(=C\c2ccccc2Cl)C1=O	-9.34%
COc1cc2[nH]c(=O)n(Cc3ccc(C(=O)N4CCC(N5CCCCC5)CC4)cc3)c(=O)c2cc1OC	12.3%
COc1cc(Cl)c(CN2CCCC(CO)(Cc3cccc(Cl)c3)C2)cc1OC (stereo not drawn)	-45.6%

Compound	hERG current change (%, negative = inhibition) at 10uM
O=C(CC1C(=O)NCCN1Cc1ccccc1C(F)(F)F)NCCN1CCCCC1=O (stereo not drawn)	16.9%
CCCCSCCCNC(=O)CCCN1C(=O)c2ccccc2Sc2ncccc21	-27.6%
CC(C)N(Cc1ccccc1)C(=S)Nc1ccc(F)cc1	-3.42%
CN(C)CCN(C(=O)CCS(=O)(=O)c1ccccc1)c1nc2c(F)cccc2s1	13.6%
CCOC(=O)C1(Cc2cccc(OC)c2)CCN(Cc2ccc(OC)c(OC)c2)CC1	-68.8%
Cc1cccc(NC(=S)N(CCN2CCOCC2)Cc2ccccc2F)c1	-25%
Cc1onc(-c2ccccc2)c1NC(=O)N(CCC(=O)O)Cc1ccccc1	2.16%
CC1CN(C(=O)CCC(=O)NC2CCCCC2)c2ccccc2S1 (stereo not drawn)	-19.5%
CCOc1ccc(CN2CCN(Cc3cccc4c3OCO4)CC2CCO)cc1 (stereo not drawn)	-77.4%
CNC(=O)N(O)C1N(/N=C/c2ccc(SC)cc2)C(=S)SC1(C)C (stereo not drawn)	26.3%
COc1ccc(C(=O)N2CCCC2)cc1S(=O)(=O)N1CCOCC1	-1.7%
O=C(CCC1CCN(Cc2ccccc2O)CC1)NC1CC1	-23.7%
CC(C)N1C(=O)N(c2cccc(Cl)c2)C(C)(O)CC1(C)C (stereo not drawn)	17.5%
O=C(Nc1ccc(N2CCN(C(=O)c3ccccc3)CC2)c(Cl)c1)c1cccnc1	-31.2%
O=C(c1ccc(CS(=O)Cc2ccccc2Cl)o1)N1CCN(c2ccccn2)CC1 (stereo not drawn)	-5.66%
COc1cc(OC)cc(-c2cc3nc(C)c(CCC(=O)Nc4nc(C)cs4)c(C)n3n2)c1	10%
COC(=O)C1=C(C(=O)OC)C(c2ccc(OC)c(OC)c2)c2sc(=O)[nH]c2S1 (stereo not drawn)	-54.8%
O=C(C1=C[C@H](C2CC2)C[C@H](OCc2ccc(CO)cc2)O1)N1CCN(Cc2ccc3c(c2)OCO3)CC1	-57.8%
Cc1cccc(CN(C(=S)Nc2c(C)cccc2C)c2cccnc2)c1	-9.13%
O=C(Nc1cc([N+](=O)[O-])ccc1Cl)C1CC1	14.1%
COCC(=O)N1CCC(Oc2ccc(C(=O)NC(C)c3csc(C)n3)cc2)CC1 (stereo not drawn)	10.4%
